Screening results as filed in PubChem BioAssay.
STAT3 SMM: binders of human STAT3. P40763. Small molecule microarray, His-STAT3 binding, anti-His fluorescence. calls only. 0.2% of 17,000 active;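 active = compounds whose four printed spots each show fluorescence over background unusually high for their array block, chance value under 7%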
Target sequence (P40763 whole entry, looked up): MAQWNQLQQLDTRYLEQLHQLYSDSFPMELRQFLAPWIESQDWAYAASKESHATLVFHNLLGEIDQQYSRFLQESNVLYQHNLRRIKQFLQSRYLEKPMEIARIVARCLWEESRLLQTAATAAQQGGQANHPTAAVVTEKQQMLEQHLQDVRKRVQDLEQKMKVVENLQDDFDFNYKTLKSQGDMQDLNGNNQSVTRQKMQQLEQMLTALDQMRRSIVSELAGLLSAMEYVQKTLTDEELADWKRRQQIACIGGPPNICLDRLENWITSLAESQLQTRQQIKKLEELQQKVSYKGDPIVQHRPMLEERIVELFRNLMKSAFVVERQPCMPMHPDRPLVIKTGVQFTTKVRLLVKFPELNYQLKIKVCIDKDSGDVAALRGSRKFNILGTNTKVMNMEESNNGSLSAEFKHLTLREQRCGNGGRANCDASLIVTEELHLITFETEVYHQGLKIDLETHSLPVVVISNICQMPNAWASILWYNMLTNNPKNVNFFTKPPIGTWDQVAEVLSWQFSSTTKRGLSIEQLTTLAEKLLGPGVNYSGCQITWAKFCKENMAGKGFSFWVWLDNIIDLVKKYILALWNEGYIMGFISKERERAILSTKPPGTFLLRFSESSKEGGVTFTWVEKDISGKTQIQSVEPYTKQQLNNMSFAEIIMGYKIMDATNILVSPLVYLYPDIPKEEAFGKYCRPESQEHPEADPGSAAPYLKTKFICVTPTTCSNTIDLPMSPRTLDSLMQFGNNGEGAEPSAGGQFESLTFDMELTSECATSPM
Myc binder: binds human c-Myc on microarray | calls only | small molecule microarray, His-c-Myc binding, anti-His fluorescence | P01106 | 1.5% of 17,000 active;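 active = spot fluorescence over background with P-value below 7% in all four replicate spots, showing protein binding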;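 also: score is binary with 100 for all four spots passing and 0 otherwise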
mut p53 SMM: binders of human mutant p53. small molecule microarray binding, anti-GST fluorescence. calls only. 0.4% of 17,000 active. AID 624136;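 active = compounds whose four printed spots each glow above background more than chance allows, each with a p-value under 7%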
NFkB binder: binds human NF-kappa-B p105 on microarray. 1.3% of 17,000 active. Small molecule microarray, anti-His fluorescence binding. AID 624139. calls only;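 active = spot fluorescence over background significantly raised, with a chance value under 7% in all four replicate spots of the compound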;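 also: probe protein is his-tagged human p50 processed subunit at 1 µg/ml; raw spot fluorescence signals with no normalization applied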
An asterisk follows results filed as active. This is a sample that favours compounds with a hit; in the whole collection about 2.1% have one here.

`CCCN(C)C[C@H]1OCCCC[C@@H](C)Oc2ccc(NS(=O)(=O)c3ccc(Cl)cc3)cc2C(=O)N([C@@H](C)CO)C[C@H]1C` gave STAT3 SMM inactive, Myc binder inactive, mut p53 SMM inactive and NFkB binder inactive.
`C[C@H]1CCCCO[C@@H](CN(C)CC2CCCCC2)[C@@H](C)CN([C@@H](C)CO)C(=O)c2cc(NC(=O)C3CCCCC3)ccc2O1` gave STAT3 SMM inactive, Myc binder inactive, mut p53 SMM inactive and NFkB binder active.
Screening Oc1ccccc1CNc1ccc2c(c1)ncn2C1CCCCC1 returned STAT3 SMM inactive, Myc binder active, mut p53 SMM inactive and NFkB binder inactive.
For Cc1cccnc1NC(=S)NC(=O)c1cncc(Br)c1 the results were STAT3 SMM inactive, Myc binder active, mut p53 SMM inactive and NFkB binder inactive.
Screening CCOC(=O)C1=C(C)Nc2ncnn2C1c1ccccn1 (centres undefined) returned STAT3 SMM inactive, Myc binder inactive, mut p53 SMM inactive and NFkB binder inactive.
For C[C@@H]1CCCCO[C@@H](CN(C)Cc2ccc(C(F)(F)F)cc2)[C@@H](C)CN([C@H](C)CO)C(=O)c2cc(NC(=O)C3CCCCC3)ccc2O1 the results were STAT3 SMM inactive, Myc binder inactive, mut p53 SMM inactive and NFkB binder inactive.
`C[C@@H]1CCCCO[C@H](CN(C)CC2CC2)[C@H](C)CN([C@@H](C)CO)C(=O)c2cc(NC(=O)CCC(F)(F)F)ccc2O1` gave STAT3 SMM inactive, Myc binder inactive, mut p53 SMM inactive and NFkB binder inactive.
`C=CCOC(=O)[C@H]1[C@@H]2C(=O)O[C@@H](c3ccccc3)[C@@H](c3ccccc3)N2[C@@H](c2ccc(OCCOC(=O)[C@@H]3C[C@@H]4C(=O)N5CCC[C@H]5C(=O)N4[C@@H]3c3cccc(OCCO)c3)cc2)[C@]12C(=O)Nc1ccccc12` gave STAT3 SMM inactive, Myc binder inactive, mut p53 SMM inactive and NFkB binder inactive.
Screening Cc1ccc(S(=O)(=O)NC(=O)CSc2nc3ccccc3s2)cc1 returned STAT3 SMM inactive, Myc binder active, mut p53 SMM inactive and NFkB binder inactive.
C[C@@H]1CN([C@@H](C)CO)C(=O)c2cc(NC(=O)c3ccccc3)ccc2O[C@@H](C)CCCCO[C@H]1CN(C)CC1CCCCC1 was read as STAT3 SMM inactive, Myc binder active, mut p53 SMM inactive and NFkB binder inactive.
For O=C1N(Cc2ccccc2)Cc2ccccc2C[C@@]12N=C(c1ccc(OCCCO)cc1)O[C@H]2c1ccccc1 the results were STAT3 SMM inactive, Myc binder inactive, mut p53 SMM active and NFkB binder active.
Screening O=C1O[C@H](c2ccccc2)[C@H](c2ccccc2)N2[C@H]1[C@@H](C(=O)N1CCN(c3ncccn3)CC1)[C@]1(C(=O)Nc3ccc(C#CC4=CCCCC4)cc31)[C@H]2c1ccc(OCCO)cc1 returned STAT3 SMM inactive, Myc binder inactive, mut p53 SMM inactive and NFkB binder inactive.
`C[C@@H]1O[C@@H](O[C@H]2CC[C@@]3(C)C(CC[C@]4(C)C3CC=C3C5CC(C)(C)CC[C@]5(C(=O)O[C@@H]5O[C@H](CO)[C@@H](O)[C@H](O)[C@H]5O)CC[C@]34C(=O)O)C2(C)C)[C@H](O)[C@H](O)[C@H]1O` (some centres undefined) gave STAT3 SMM inactive, Myc binder inactive, mut p53 SMM inactive and NFkB binder inactive.
`C[C@H](CO)N1C[C@H](C)[C@@H](CN(C)C(=O)Nc2ccc(C(F)(F)F)cc2)Oc2c(NC(=O)NC3CCCCC3)cccc2C1=O` gave STAT3 SMM inactive, Myc binder active, mut p53 SMM inactive and NFkB binder active.
`N#Cc1c(NC(=S)NC(=O)c2cncc(Br)c2)sc2c1CCCC2` gave STAT3 SMM inactive, Myc binder inactive, mut p53 SMM inactive and NFkB binder inactive.
For CC(C)NC(=O)N(C)C[C@H]1Oc2c(cccc2N(C)C)C(=O)N([C@@H](C)CO)C[C@@H]1C the results were STAT3 SMM inactive, Myc binder inactive, mut p53 SMM inactive and NFkB binder inactive.
`C[C@@H]1CN([C@@H](C)CO)C(=O)c2cc(NS(=O)(=O)c3ccccc3)ccc2O[C@@H](C)CCCCO[C@@H]1CN(C)Cc1ccncc1` gave STAT3 SMM inactive, Myc binder inactive, mut p53 SMM inactive and NFkB binder inactive.
Screening C/C=C(\C)C(=O)O[C@@H]1[C@@H](OC(C)=O)C2[C@@]3(C)CC[C@H](OC4CC(OC)C(OC5CC(OC)C(OC6CC(OC)C(OC7OC(C)C(OC8OC(CO)C(O)C(O)C8O)C(OC)C7O)C(C)O6)C(C)O5)C(C)O4)CC3=CC[C@@]2(O)[C@@]2(O)CC[C@H](C(C)=O)[C@@]12C (some centres undefined) returned STAT3 SMM inactive, Myc binder active, mut p53 SMM inactive and NFkB binder active.
Screening C[C@H]1CCCCO[C@@H](CN(C)C(=O)Nc2ccccc2)[C@@H](C)CN([C@@H](C)CO)C(=O)c2cc(NC(=O)c3ccncc3)ccc2O1 returned STAT3 SMM inactive, Myc binder inactive, mut p53 SMM inactive and NFkB binder inactive.
`Cc1ccc(S(=O)(=O)N(C)C[C@H]2OCCCC[C@H](C)Oc3ccc(NC(=O)NC4CCCCC4)cc3C(=O)N([C@H](C)CO)C[C@H]2C)cc1` gave STAT3 SMM inactive, Myc binder active, mut p53 SMM active and NFkB binder inactive.
Screening C[C@H](CO)N1C[C@H](C)[C@H](CN(C)C(=O)C2CCCCC2)OCCCC[C@H](C)Oc2ccc(NC(=O)Nc3ccccc3)cc2C1=O returned STAT3 SMM inactive, Myc binder active, mut p53 SMM inactive and NFkB binder inactive.
Screening Cc1occc(=O)c1CC=O returned STAT3 SMM inactive, Myc binder inactive, mut p53 SMM inactive and NFkB binder inactive.
COC(=O)C(CC#Cc1ccc2c(c1)[C@]1(C(=O)N2)[C@H](C(N)=O)[C@H]2C(=O)O[C@H](c3ccccc3)[C@H](c3ccccc3)N2[C@@H]1c1ccccc1OCCO)C(=O)OC was read as STAT3 SMM inactive, Myc binder inactive, mut p53 SMM active and NFkB binder inactive.
For C[C@H](CO)N1C[C@H](C)[C@@H](CN(C)C(=O)NC2CCCCC2)Oc2c(NC(=O)Nc3ccc(C(F)(F)F)cc3)cccc2C1=O the results were STAT3 SMM inactive, Myc binder active, mut p53 SMM inactive and NFkB binder active.
COc1ccc(NC(=O)Nc2ccc3c(c2)CC(=O)N([C@@H](C)CO)C[C@H](C)[C@@H](CN(C)Cc2ccc(Oc4ccccc4)cc2)O3)cc1 was read as STAT3 SMM inactive, Myc binder inactive, mut p53 SMM active and NFkB binder inactive.
Screening CCCCC/C=C\C/C=C\CCCCCCCC(=O)OCC(O)CO (centres undefined) returned STAT3 SMM inactive, Myc binder inactive, mut p53 SMM inactive and NFkB binder inactive.
For COc1ccc(CO[C@H]2O[C@H](CO)[C@@H](O)[C@H](O)[C@H]2NC(C)=O)c2cc(C)oc12 the results were STAT3 SMM inactive, Myc binder inactive, mut p53 SMM inactive and NFkB binder inactive.
For Cc1ccc([N+](=O)[O-])cc1NC(=O)CCN1C(=O)c2ccccc2C1=O the results were STAT3 SMM inactive, Myc binder inactive, mut p53 SMM inactive and NFkB binder inactive.
